Results as given in PubChem BioAssay.
“And” between values parts separate entries of the source, which are not always exact repeats. Equal entries are not always repeated. The source made the active and inactive calls. Unless noted, no stated cut-off is given here; in the data, active means inhibition above about 80%; inactive means the rest.

Experiments:
[1] = viability rescue of complex I mutant cybrids, primary screen, cell-based, galactose medium, ATP luminescence (AID 1645843;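 active means z-score of at least 1.8 in each of two replicates, scored against plate mean and spread of sample wells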;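 further: positive z means more ATP and so rescue of galactose-driven cybrid death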); conditions: complex I mutant cybrid cells, 72 h, stronger effect = higher value
[2] = LFS_MB_1R medulloblastoma cell growth inhibition, synergistic combos for chromothripsis tumors, cisplatin or BGB combos (AID 1671452); conditions: LFS_MB_1R medulloblastoma cells, stronger effect = higher value;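 further: cells exposed for 96 hours before readout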
[3] = CRL2098 osteosarcoma cell growth inhibition, synergistic combos for chromothripsis tumors, BGB or cisplatin IC20 combos (AID 1671454); conditions: CRL2098 osteosarcoma cells, drug combinations, stronger effect = higher value;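 further: cells exposed for 96 h before readout; 0% = vehicle DMSO and 100% = killing by high DMSO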
[4] = HD-MB03 medulloblastoma cell growth inhibition, synergistic combos for chromothripsis tumors, BGB or cisplatin IC20 combos (AID 1671455; in the data active means inhibition above about 83%;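 further: 0% = vehicle DMSO and 100% = high DMSO as cytotoxic control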); conditions: HD-MB03 medulloblastoma cells, stronger effect = higher value
[5] = UWB1.289 ovarian carcinoma cell growth inhibition, synergistic combos for chromothripsis tumors, BGB or cisplatin combos (AID 1671456); conditions: UWB1.289 ovarian carcinoma cells, stronger effect = higher value;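 further: cells exposed to compound for four days; 0% = vehicle DMSO and 100% = killing by high DMSO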
[6] = LFS_MB_2R medulloblastoma cell growth inhibition, synergistic combos for chromothripsis tumors, cisplatin combos (AID 1671457); conditions: LFS_MB_2R medulloblastoma cells, stronger effect = higher value;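 further: cells exposed to compound for four days before readout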
[7] = UWB1.289_BRCA1 ovarian cancer growth, cell-based, BGB or cisplatin combinations (AID 1671459); conditions: UWB1.289 BRCA1 ovarian carcinoma, drug combinations, stronger effect = higher value
[8] = human astrocyte viability loss, single and combined drugs, cytotoxicity control for chromothriptic childhood tumor combination screen, cell-based, BGB or cisplatin IC20 combos (AID 1671460); conditions: Human astrocytes, drug combinations, stronger effect = higher value;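 further: cells exposed to compounds for 96 hours before viability readout; 0% = vehicle and 100% = killing control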
[9] = biological target: NAD(+) hydrolase SARM1 (Homo sapiens) (UniProt Q6SZW1); assay: SARM1 TIR NADase inhibitors, cell lysate, NAD-Glo luminescence (AID 1508614;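 active means compound whose remaining NAD level is above about 45 nM, limit read from the data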); conditions: SAM-TIR HEK293T lysate NADase, at 1 µM, stronger effect = higher value
Sequence of NAD(+) hydrolase SARM1 (Homo sapiens) (Q6SZW1 whole entry, looked up): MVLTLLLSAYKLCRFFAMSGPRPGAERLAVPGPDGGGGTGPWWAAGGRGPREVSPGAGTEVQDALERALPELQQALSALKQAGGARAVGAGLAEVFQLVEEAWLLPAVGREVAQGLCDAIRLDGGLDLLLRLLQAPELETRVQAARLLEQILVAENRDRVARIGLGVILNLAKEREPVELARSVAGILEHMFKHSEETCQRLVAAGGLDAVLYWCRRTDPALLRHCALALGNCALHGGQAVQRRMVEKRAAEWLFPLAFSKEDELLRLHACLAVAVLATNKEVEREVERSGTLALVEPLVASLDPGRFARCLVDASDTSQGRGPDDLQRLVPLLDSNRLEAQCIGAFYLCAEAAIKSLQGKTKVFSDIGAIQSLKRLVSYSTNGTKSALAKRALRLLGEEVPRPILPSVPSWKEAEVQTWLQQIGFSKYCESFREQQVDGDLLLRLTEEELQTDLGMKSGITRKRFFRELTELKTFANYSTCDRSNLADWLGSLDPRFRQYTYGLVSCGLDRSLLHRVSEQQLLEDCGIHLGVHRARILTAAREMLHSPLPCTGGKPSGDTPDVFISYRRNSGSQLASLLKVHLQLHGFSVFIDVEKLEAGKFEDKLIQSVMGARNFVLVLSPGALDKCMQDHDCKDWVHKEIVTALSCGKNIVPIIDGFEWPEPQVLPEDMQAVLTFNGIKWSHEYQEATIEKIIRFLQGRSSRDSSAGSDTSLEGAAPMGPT

[10] = liver-stage malaria parasite growth inhibition, primary screen, cell-based, HepG2, luciferase luminescence, HepG2 viability (AID 624349; in the data active means parasite load remaining mostly below about 12%, no sharp cut-off; inactive means mostly above about 10%;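 further: 100% = mean of DMSO negative control wells on the same plate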); conditions: P. berghei liver stage in HepG2, luciferase luminescence, concentration not given here; parasite load remaining: stronger effect = lower value; viability: measured here: HepG2 viability without parasites
[11] = phospholipid biosynthesis inhibitors in animal cells, primary screen, cell-based, LOPAC library, screen 4 (AID 1347384; call rule not given here); conditions: phospholipid biosynthesis inhibition screen, at 10 µM
[12] = measured here: combination with BGB IC40, at 0.05 µM
[13] = measured here: combination with cisplatin, at 0.5 µM
[14] = measured here: combination with cisplatin, at 5 µM
[15] = measured here: combination with BGB at IC20, at 0.5 µM
[16] = measured here: combination with cisplatin at IC20, at 0.5 µM
[17] = measured here: combo with BGB at IC20, at 0.5 µM
[18] = measured here: combo with cisplatin at IC20, at 0.5 µM
[19] = measured here: inhibition with BGB combination, at 0.05 µM
[20] = measured here: inhibition with cisplatin combination, at 0.05 µM
[21] = BGB combination, concentration series, at 5 µM
[22] = cisplatin combination, concentration series, at 5 µM
[23] = measured here: combo with BGB IC20, at 0.5 µM
[24] = measured here: combo with cisplatin IC20, at 0.5 µM

CCCCCCCCCCCC(CC1OC(=O)C1CCCCCC)OC(=O)C(CC(C)C)NC=O (stereo not drawn)
z-score [1]: -1.84 (inactive)

Cc1ccc2nc(NCCN)c3ncc(C)n3c2c1
inhibition ([2]; at 0.5 µM): 1.37% (inactive)
inhibition [2, 12]: -13.1%
inhibition [2, 13]: -5.04%
inhibition [2, 14]: 83.6%
inhibition ([3]; at 0.5 µM): -21.4% (inactive)
inhibition [3, 15]: 13.8%
inhibition [3, 16]: -60.3%
inhibition ([4]; at 0.5 µM): -5.33% (inactive)
inhibition [4, 17]: -7.44%
inhibition [4, 18]: -1.09%
inhibition ([5]; at 0.5 µM): -4.12% (inactive)
inhibition [5, 19]: -17.4%
inhibition [5, 20]: -11.7%
inhibition ([6]; at 0.5 µM): -14.5% (inactive)
inhibition [6, 13]: -10.3%
inhibition [6, 14]: 15.9%
inhibition [7, 21]: 91.7%
inhibition ([7]; at 0.5 µM): 1.55% (inactive)
inhibition [7, 22]: 76.1%
inhibition ([8]; at 0.5 µM): -0.35% (inactive)
inhibition [8, 23]: 0.763%
inhibition [8, 24]: 2.83%

C[C@]1(c2nc3c(C(N)=O)cccc3[nH]2)CCCN1
inhibition ([2]; at 0.5 µM): -23.5% (inactive) and -13.6% (inactive)
inhibition [2, 12]: -41.9% and -23.5%
inhibition [2, 13]: -45.7% and 4.68%
inhibition [2, 14]: -38.3% and -18.5%
inhibition ([3]; at 0.5 µM): -49.8% (inactive) and -59.1% (inactive)
inhibition [3, 15]: -12.1% and -70.3%
inhibition [3, 16]: -110% and -65.8%
inhibition ([4]; at 0.5 µM): -8.8% (inactive) and -9.57% (inactive)
inhibition [4, 17]: -16.2% and -2.73%
inhibition [4, 18]: -3.64% and -17.6%
inhibition ([5]; at 0.5 µM): -9.31% (inactive) and 2.13% (inactive)
inhibition [5, 19]: -8.28% and -17%
inhibition [5, 20]: -23.7% and -11.7%
inhibition ([6]; at 0.5 µM): -25% (inactive) and -15.4% (inactive)
inhibition [6, 13]: -36.7% and -21.6%
inhibition [6, 14]: -29.1% and -120%
inhibition [7, 21]: 10.2% and -0.186%
inhibition ([7]; at 0.5 µM): -7.22% (inactive) and -0.79% (inactive)
inhibition [7, 22]: -4.84% and 4.22%
inhibition ([8]; at 0.5 µM): 9.85% (inactive) and -2.9% (inactive)
inhibition [8, 23]: -1.53% and -5.78%
inhibition [8, 24]: 9.8% and -13.1%

C[C@H]1[C@H](OC(=O)CCC(=O)O)O[C@@H]2O[C@@]3(C)CC[C@H]4[C@H](C)CC[C@@H]1[C@@]24OO3
remaining NAD [9]: 10 nM (inactive)

O=C1NCCc2[nH]c(-c3ccncc3)cc21
parasite load remaining [10]: 110% (inactive)
viability [10]: 61.5%
outcome [11]: inactive

CN(C)CCN1C(=O)c2cccc3cc(N)cc(c23)C1=O
inhibition ([2]; at 0.5 µM): -23% (inactive)
inhibition [2, 12]: -41.2%
inhibition [2, 13]: -45%
inhibition [2, 14]: 16.5%
inhibition ([3]; at 0.5 µM): -63% (inactive)
inhibition [3, 15]: -22.2%
inhibition [3, 16]: -129%
inhibition ([4]; at 0.5 µM): 1.51% (inactive)
inhibition [4, 17]: -11.9%
inhibition [4, 18]: 14.4%
inhibition ([5]; at 0.5 µM): -5.91% (inactive)
inhibition [5, 19]: -1.98%
inhibition [5, 20]: -18.9%
inhibition ([6]; at 0.5 µM): -25.1% (inactive)
inhibition [6, 13]: -29.2%
inhibition [6, 14]: -2.51%
inhibition [7, 21]: 38.8%
inhibition ([7]; at 0.5 µM): -2.87% (inactive)
inhibition [7, 22]: 37.9%
inhibition ([8]; at 0.5 µM): 2.38% (inactive)
inhibition [8, 23]: -2.82%
inhibition [8, 24]: -2.98%

Nc1ccccc1NC(=O)c1ccc(CNc2nccc(-c3cccnc3)n2)cc1
inhibition ([2]; at 0.5 µM): 42.2% (inactive)
inhibition [2, 12]: -27.8%
inhibition [2, 13]: 50.9%
inhibition [2, 14]: 96.3%
inhibition ([3]; at 0.5 µM): -11.6% (inactive)
inhibition [3, 15]: -25.1%
inhibition [3, 16]: 19.9%
inhibition ([4]; at 0.5 µM): 40.8% (inactive)
inhibition [4, 17]: 31.4%
inhibition [4, 18]: 76.7%
inhibition ([5]; at 0.5 µM): 27.8% (inactive)
inhibition [5, 19]: -18.3%
inhibition [5, 20]: -16.7%
inhibition ([6]; at 0.5 µM): 36.6% (inactive)
inhibition [6, 13]: 45.3%
inhibition [6, 14]: 98.8%
inhibition [7, 21]: 114%
inhibition ([7]; at 0.5 µM): 29.1% (inactive)
inhibition [7, 22]: 120%
inhibition ([8]; at 0.5 µM): 24.5% (inactive)
inhibition [8, 23]: 21.7%
inhibition [8, 24]: 17.1%
